Experiment [1] addresses Nuclear receptor subfamily 1 group I member 3 (Homo sapiens) (UniProt Q14994). Briefly: qHTS for Constitutive Androstane Receptor (CAR) Agonist screened against the NCATS CANVASS Library (AID 1347373).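 Note: every well also contained 1.5 µM PK11195 alongside the test compound.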 Note: potency is the fitted concentration of half-maximal effect. To be noted: HepG2-hCAR-CYP2B6 luciferase reporter, ONE-Glo luminescence; series mostly up to 46.1 µM. The method, boiled down:
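In an 11-point concentration series, compounds were incubated 24hr with HepG2 cells carrying hCAR and a CYP2B6-2.2kb reporter, with PK11195 at 1.5uM final. A CellTiter-Fluor viability read preceded the ONE-Glo luminescence read.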
(In qHTS, concentration-response curves come from the screen itself.)

Experiment [2] in a line: qHTS for Hypoxia signaling pathway (HIF-1) antagonists against the NCATS CANVASS Library (AID 1347374).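 Note: HRE-bla ME-180 cells stimulated with cobalt chloride to stabilize HIF-1alpha; nearly all actives have a fitted effect of over 60% in size.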 To be noted: HRE-bla ME-180 cells, HIF-1 beta-lactamase reporter, CoCl2; series mostly up to 38.3 µM. The source says:
Natural products and their derivatives continue to be wellsprings of nascent therapeutic potential. However, many laboratories have limited resources for biological evaluation, leaving their previously isolated or synthesized compounds largely or completely untested. To address this issue, the Canvass library of natural products was assembled (https://tripod.nih.gov/canvass), in collaboration with academic and industry researchers, for quantitative high-throughput screening (qHTS) across a diverse set of cell-based and biochemical assays. […] We collected pure natural products to circumvent deconvolution and structure elucidation due to time and resource limitations. The library was formatted into 1536-well plates and evaluated in 50 qHTS (in an 11-pnt concentration series) bioassays with broad scope of disease-relevant mechanisms. The resulting data set from 50 different assays was then systematically analyzed to identify overall trends and specific natural products with interesting biological activities. […] The compounds were also tested for auto fluorescence that may interfere with the biological target readout resulting in potential false positives and/or negatives. […]
HIF-1 antagonist assay protocol: 1. […] The fluorescence intensity was obtained using the EnVision (PerkinElmer, Shelton, CT) plate reader using a 405 nm excitation, and 460 and 530 nm emission filters. […]

A short description of experiment [3]: qHTS for Hypoxia signaling pathway (HIF-1) agonists against the NCATS CANVASS Library (AID 1347375). To be noted: HRE-bla ME-180 cells, HIF-1 beta-lactamase reporter, 17 h; series mostly up to 38.3 µM. The source says:
Natural products and their derivatives continue to be wellsprings of nascent therapeutic potential. However, many laboratories have limited resources for biological evaluation, leaving their previously isolated or synthesized compounds largely or completely untested. To address this issue, the Canvass library of natural products was assembled (https://tripod.nih.gov/canvass), in collaboration with academic and industry researchers, for quantitative high-throughput screening (qHTS) across a diverse set of cell-based and biochemical assays. The pure (>85% purity by liquid chromatography/mass spectrometry [LC/MS]) Canvass library of 346 natural products were submitted by 45 academic laboratories and companies around the world. We collected pure natural products to circumvent deconvolution and structure elucidation due to time and resource limitations. The library was formatted into 1536-well plates and evaluated in 50 qHTS (in an 11-pnt concentration series) bioassays with broad scope of disease-relevant mechanisms. The resulting data set from 50 different assays was then systematically analyzed to identify overall trends and specific natural products with interesting biological activities. Reported herein are the results of each individual qHTS and their corresponding assay protocol. […] The compounds were also tested for auto fluorescence that may interfere with the biological target readout resulting in potential false positives and/or negatives. […]
HIF-1 agonist assay protocol: HRE-bla ME-180 cells were dispensed at 2,000 cells per well in 6 uL of assay medium containing 0.5% dialyzed FBS into black wall/clear-bottom 1536-well plates using a Multidrop Combi (Thermo Scientific, Waltham, MA) dispenser. […] After 2 hr incubation at room temperature, fluorescence intensity (405 nm excitation, 460 nm and 530 nm emissions) was measured using an Envision plate reader (PerkinElmer, Shelton, CT). […] Luminescence signal was obtained using the ViewLux microplate reader (PerkinElmer) using a clear emission mirror, and a 15 sec exposure time, 1x binning settings.

Experiment [4] in a line: 10-beta competent E. coli microbial cell viability qHTS against the NCATS CANVASS Library (AID 1347376). To be noted: E. coli 10-beta viability, BacTiter-Glo ATP luminescence, overnight; series mostly up to 46.1 µM. The method in brief:
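Overnight 37C exposure of 10-beta E. coli (0.2 OD) to an 11-point concentration series; ATP-based luminescence after 20 min room-temperature reagent incubation; daunomycin as control.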

The nature of experiment [5]: DH5-alpha competent E. coli microbial cell viability qHTS against the NCATS CANVASS Library (AID 1347377). To be noted: BacTiter-Glo ATP luminescence, overnight; series mostly up to 46.1 µM. The method in brief: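 Overnight incubation at 37C, 5% CO2 of E. coli DH5-alpha (diluted to 0.2 OD) with compounds precedes BacTiter-Glo addition. Luminescence, acquired after 20 min at room temperature, reflects viable-cell ATP.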

A short description of experiment [6]: qHTS for H2AX Agonists against the NCATS CANVASS Library (AID 1347378). To be noted: CHO-K1 H2AX phosphorylation, HTRF TR-FRET, 3 h; series mostly up to 76.9 µM. The method, boiled down:
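CHO-K1 cells were plated overnight at 37C, then exposed to compounds (concentration series, 0.76% DMSO final) for 3 hr at 37C. Lysates received Eu-cryptate anti-pH2AX (S139) and d2 anti-H2AX antibodies; after 24 hr at room temperature, TR-FRET 665/620 nm ratio was read.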

Experiment [7] can be described thus: qHTS for Antimalaria activity screened against the NCATS CANVASS Library (AID 1347380). Note: nearly all actives have a fitted effect of over 40% in size. Note: potency is the fitted concentration of half-maximal effect. To be noted: P. falciparum Dd2 growth, SYBR Green fluorescence, 72 h; series mostly up to 57 µM. The method in brief: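 Measures proliferation or cytotoxicity against Dd2 blood stages in 72 h cultures, 11-point qHTS dosing, with SYBR Green fluorescence as read-out; dihydroartemisinin titration served as control.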

Experiment [8] can be described thus: Inflammasome Signaling qHTS Counterscreen: IL-1-beta AlphaLISA counterscreen against the NCATS CANVASS Library (AID 1347381).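 Note: cell-free check with purified IL-1β in medium and no THP-1 cells.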 To be noted: Purified IL-1beta AlphaLISA signal interference counterscreen; series mostly up to 57.5 µM. The method, boiled down:
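Here, no cellular stimulation occurs; compounds in an 11-point series meet 4 pg purified IL-1-beta directly. Bead-based AlphaLISA detection follows (1 h acceptor/antibody, then 30 min donor, dark, room temperature), with excitation at 680 nm.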

The nature of experiment [9]: Cytotoxicity qHTS for assessment of Hepg2 cells membrane integrity screened against the NCATS CANVASS Library (AID 1347387). To be noted: HepG2 LDH release (CytoTox-ONE) fluorescence, 5 h; series mostly up to 46.1 µM. The method, boiled down: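 Membrane damage in HepG2 monolayers was estimated from released LDH, measured with CytoTox-ONE (ex 560/em 590 nm), after 5 hr treatment across 0.59 nM - 46 uM final.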

The nature of experiment [10]: qHTS for Inflammasome Signaling Inhibitors: IL-1-beta AlphaLISA screen against the NCATS CANVASS Library (AID 1347379).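 Note: human THP-1 cells primed with LPS then triggered with ATP.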 To be noted: THP-1 LPS/ATP, IL-1B AlphaLISA secretion, 16 h; series mostly up to 57.5 µM. The method, boiled down: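 THP-1, 1 hr compound pre-incubation, then LPS 250 ng/mL + ATP 1.25 mM (final); 16 hr total with compound; IL-1B AlphaLISA, ex 680/em 615 nm; 11-point qHTS, up to 57.5 uM final.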

In PubChem BioAssay (NCATS) one finds Potency and outcome data, which are given here for four compounds.

Results filed as inconclusive are left out. Calls of active or inactive are those of the source. Calls come from the whole dose curve; as a rule, active = well fitted curve in the direction sought with a large enough effect; inconclusive = small, poorly fitted or top-dose-only effect, or another doubt; inactive = no such curve, though single readings can be large; an effect the other way counts as inactive or inconclusive.

Nuclear receptor subfamily 1 group I member 3 (Homo sapiens), sequence (Q14994 whole entry, looked up): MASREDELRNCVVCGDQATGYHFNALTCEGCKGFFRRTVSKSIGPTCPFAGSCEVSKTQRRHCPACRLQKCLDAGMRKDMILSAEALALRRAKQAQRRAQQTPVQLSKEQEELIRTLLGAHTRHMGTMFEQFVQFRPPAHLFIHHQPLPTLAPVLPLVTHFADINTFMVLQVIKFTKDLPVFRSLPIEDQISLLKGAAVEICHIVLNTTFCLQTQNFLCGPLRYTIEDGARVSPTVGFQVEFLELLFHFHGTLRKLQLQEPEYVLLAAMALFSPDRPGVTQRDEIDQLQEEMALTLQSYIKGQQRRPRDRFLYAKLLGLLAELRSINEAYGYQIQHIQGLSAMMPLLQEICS

As to `CC(=O)O[C@H]1C[C@@]2(C)[C@@H](CC[C@H]3[C@@]4(C)C=CC(=O)[C@@H](C)[C@@H]4[C@H](OC(C)=O)C(=O)[C@@]32C)/C1=C(\CCC=C(C)C)C(=O)O`, the Potency result in [1] is “inactive”. Moreover, the call in experiment [2], in experiment [3], in experiment [4], in experiment [6], in experiment [8] and in [9] was inactive. Further, the outcome in experiment [5] was “inactive [at 46.1 µM]”. For the same compound, the Potency in [7] was 10.6 µM (active).
`C/C(=C\CC/C(C)=C/CC[C@]1(C)CCc2cc(O)cc(C)c2O1)CC/C=C(\C)C(=O)O`: the Potency entry in experiment [1] was “inactive”. For the same compound, the compound was called inactive in experiment [3], in experiment [4], in experiment [6], in experiment [10], in experiment [8] and in experiment [9].
Turning to `CC(C)c1ccc2c(c1)CCC1[C@](C)(C(=O)O)CCC[C@]21C` (stereo partly drawn), the compound was called inactive in experiment [2], in experiment [3], in experiment [4], in [5], in experiment [6] and in experiment [10]. Also, the compound was called inactive in experiment [8] and in experiment [9]. Moreover, the Potency result in [7] was “inactive”.
Turning to `O=C(/C=C/C=C/c1ccc2c(c1)OCO2)N1CCCCC1`, the Potency in [1] was 4.14 µM (active). For the same compound, the call in experiment [4], in experiment [5], in experiment [6], in experiment [10], in [8] and in experiment [9] was inactive. Further, the Potency result in experiment [7] was “inactive”.
